Experimental data published in PubChem BioAssay AID1903 (Southern Research Specialized Biocontainment Screening …, 2009).
Among all 310,000 compounds or so, about 1,200 (0.39%) were called active. The rule behind the calls is not given here. Not all results are given here. Measured potencies and affinities stand elsewhere.

The compounds below were run against Large T antigen (Simian virus 40) (UniProt P03070) (assay: TAg ATPase/helicase activity blockers – biochemical (AID 1903)). Details: SV40 large T antigen ATPase/helicase inhibition assay; at 20 µM; active compounds read high.
Sequence of Large T antigen (Simian virus 40) (P03070 whole entry, looked up): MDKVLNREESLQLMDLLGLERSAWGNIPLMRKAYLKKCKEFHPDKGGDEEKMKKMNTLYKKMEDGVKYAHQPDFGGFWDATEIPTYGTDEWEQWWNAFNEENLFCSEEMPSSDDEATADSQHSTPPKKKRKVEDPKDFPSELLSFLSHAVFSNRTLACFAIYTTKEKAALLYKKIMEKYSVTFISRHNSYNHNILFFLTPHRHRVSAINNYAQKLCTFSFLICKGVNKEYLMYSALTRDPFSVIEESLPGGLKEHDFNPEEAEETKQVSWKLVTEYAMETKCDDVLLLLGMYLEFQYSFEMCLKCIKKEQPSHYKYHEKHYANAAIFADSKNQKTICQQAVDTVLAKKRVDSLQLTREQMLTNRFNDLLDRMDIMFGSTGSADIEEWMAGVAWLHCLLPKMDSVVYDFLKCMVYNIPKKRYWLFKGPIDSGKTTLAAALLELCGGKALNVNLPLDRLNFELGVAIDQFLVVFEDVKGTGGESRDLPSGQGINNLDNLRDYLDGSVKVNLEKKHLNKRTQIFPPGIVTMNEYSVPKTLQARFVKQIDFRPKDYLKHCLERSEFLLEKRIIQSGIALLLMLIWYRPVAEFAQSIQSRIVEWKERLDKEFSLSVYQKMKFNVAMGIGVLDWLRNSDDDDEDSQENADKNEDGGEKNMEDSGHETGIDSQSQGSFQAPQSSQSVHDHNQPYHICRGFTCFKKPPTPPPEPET
With `C(/C=C/c1ccco1)=N/N1CCN(c2ccccc2)CC1` the inhibition was 7.94% (inactive). For `S=c1[nH]nc(-c2ccc(Cl)cc2)n1/N=C/c1ccco1`, the inhibition was 35.9% (inactive). In the case of `Cc1ccccc1-n1nc2c(c1NC(=O)c1ccc3c(c1)OCO3)CS(=O)(=O)C2`, the inhibition is reported as 5.82% (inactive). For `CC(=O)Nc1ccc(N(C(=O)c2ccccn2)C(C(=O)NC2CCCCC2)c2ccc(F)cc2)cc1` (centres undefined), the inhibition was 5.17% (inactive). In the case of `Cc1ccc2[nH]c(=O)c(C(c3nnnn3C(C)(C)C)N(Cc3ccco3)CC3CCCO3)cc2c1` (centres undefined), the inhibition is reported as 9.73% (inactive). `Cc1occc1C(=O)Nc1sc2c(c1C(N)=O)CCC(C(C)(C)C)C2` (centres undefined) was tested, and the inhibition was 16.6% (inactive). In the case of `COc1cc(OC)c(N(C)S(=O)(=O)c2cccc(C(=O)OCc3c(C)noc3C)c2)cc1Cl`, the inhibition is reported as 5.27% (inactive). `Cc1ccc(N2C(=O)C3CCC(C)(C2=O)C3(C)C)cc1` (centres undefined) was tested, and the inhibition was 1.07% (inactive). For `O=C(Cn1cnc2ccccc2c1=O)Nc1nc2ccccc2s1`, the inhibition was 4.55% (inactive). `Cc1nnsc1C(=O)N1CCCC(C(=O)c2ccc(C(F)(F)F)cc2)C1` (centres undefined) was tested, and the inhibition was -2.34% (inactive). For `Cc1cccc(OCC(=O)N2CCN(c3nnc(-c4ccccc4)c4ccccc34)CC2)c1`, the inhibition was 12.7% (inactive). `CCn1cc(C(=O)NCC(C)C)c(=O)c2cc(F)c(N3CCN(C)CC3)cc21` was tested, and the inhibition was 15.3% (inactive). In the case of `COc1cc(OC)cc(C(=O)NCC2CCCN(C(=O)c3csc(C(C)C)n3)C2)c1` (centres undefined), the inhibition is reported as 12.6% (inactive). With `Cc1ccc(COc2ccc(S(=O)(=O)N3CCCC3)cc2C(N)=O)cc1` the inhibition was 4.61% (inactive). In the case of `O=C(Nc1ccc(F)cc1)Oc1ccc[nH]c1=O`, the inhibition is reported as 9.86% (inactive). In the case of `COc1ccccc1N1CCN(C(=O)/C=C/c2ccc(C)cc2)CC1`, the inhibition is reported as 9.93% (inactive). With `CCc1ccc2[nH]c(=O)c(CN(CC3CCCO3)C(=S)NCc3ccco3)cc2c1` (centres undefined) the inhibition was 10.7% (inactive). `O=C(CSc1n[nH]c(=O)n1Cc1ccco1)Nc1ccccc1Cl` was tested, and the inhibition was 12.1% (inactive). For `N=c1n(CCO)c2ccccc2n1CCN1CCCCC1`, the inhibition was 6.21% (inactive). In the case of `COc1ccc(N2C(=O)c3ccccc3NC23CCCC3)cc1`, the inhibition is reported as 5.28% (inactive). In the case of `COc1ccc(N2C(=O)c3ccccc3NC23CCCCC3)cc1`, the inhibition is reported as -1.05% (inactive). With `O=[N+]([O-])c1cccc(S(=O)(=O)c2cccc([N+](=O)[O-])c2)c1` the inhibition was 3.63% (inactive). For `O=C(/C(=C(\[O-])c1ccccc1)[n+]1ccc2ccccc2c1)c1ccc([N+](=O)[O-])cc1`, the inhibition was 15% (inactive). In the case of `CCC(C)N(C(=O)CSc1nnc(-c2ccco2)n1C)C1CCS(=O)(=O)C1` (centres undefined), the inhibition is reported as 13.2% (inactive). In the case of `CCc1nc2nc(C)c(NS(=O)(=O)c3ccc(C)c(C)c3)c(=O)n2[nH]1`, the inhibition is reported as 4.17% (inactive). In the case of `O=C(Oc1ccc(-c2nnco2)cc1)C1CCN(C(=O)c2ccc(F)cc2)CC1`, the inhibition is reported as 5.55% (inactive). For `COC(=O)N/C(C)=C1/NC(=O)c2ccccc2C(c2ccccc2)N1` (centres undefined), the inhibition was 6.67% (inactive). In the case of `O=C(O)c1ccc2c(=O)n3c(nc2c1)/C(=C/c1ccc(Cl)c(Cl)c1)CC3`, the inhibition is reported as 24.8% (inactive). `CC(=O)c1ccc(OC(=O)C(CCS(C)(=O)=O)N2C(=O)c3ccccc3C2=O)cc1` (centres undefined) was tested, and the inhibition was 3.15% (inactive). For `COc1ccc(NC(=O)C(CCS(C)(=O)=O)N2C(=O)c3ccccc3C2=O)cc1` (centres undefined), the inhibition was 11.7% (inactive). For `CCOC(=O)N1CCN(C(=O)CC(C)S(=O)(=O)c2cc3c(cc2C)NC(=O)CO3)CC1` (centres undefined), the inhibition was 6.54% (inactive). For `Cc1ccc(-n2c(SCC(=O)OC(C)C)nnc2-c2ccncc2)cc1`, the inhibition was 9.08% (inactive). In the case of `O=c1[nH]c2ccc(F)cc2[nH]c1=O`, the inhibition is reported as 22.1% (inactive). For `Cc1cc(=O)c2ccccc2s1`, the inhibition was 23.3% (inactive). With `O=c1[nH]c2ccccc2c2ccccc12` the inhibition was 11.7% (inactive). In the case of `O=C1Nc2ccc(F)cc2C12SCCS2`, the inhibition is reported as -3.17% (inactive). With `CC(=O)N1CCN(c2cc(N3CCc4ccccc4C3)c(F)cc2[N+](=O)[O-])CC1` the inhibition was 29.4% (inactive). In the case of `COc1ccc(C(=O)O)cc1N1C(=O)Nc2ccccc2N1O`, the inhibition is reported as 13.6% (inactive). `O=C(NCc1cccs1)C1CC(O)CN1C(=O)Nc1ccccc1` (centres undefined) was tested, and the inhibition was 3.53% (inactive). For `Nc1ccccc1Nc1nc2ccccc2[nH]1`, the inhibition was 26.5% (inactive). For `Nc1ccc(-c2nc3ccccc3[nH]2)cc1`, the inhibition was 6.85% (inactive). For `COc1ccc(CCNC(=O)c2cn(C)c3ccc(S(=O)(=O)N4CCOCC4)cc3c2=O)cc1OC`, the inhibition was 5.2% (inactive). With `C=CCNS(=O)(=O)c1ccc(OC)c(C)c1` the inhibition was 1.44% (inactive). For `CCCN1C(=O)/C(=C/c2ccc(C)s2)NC1=S`, the inhibition was 8.4% (inactive). In the case of `O=c1oc(/C=C/c2ccc([N+](=O)[O-])s2)nc2ccccc12`, the inhibition is reported as 6.31% (inactive). `O=C(/C=C/c1ccc([N+](=O)[O-])s1)N1CCN(c2ccccc2)CC1` was tested, and the inhibition was 16% (inactive). In the case of `O=C(N/N=C/c1ccc([N+](=O)[O-])s1)C(O)c1ccccc1` (centres undefined), the inhibition is reported as 4.11% (inactive). With `CCN1C(=O)/C(=C/c2ccc(C)s2)NC1=S` the inhibition was 11.9% (inactive). For `CN(C(=O)/C=C/c1ccc([N+](=O)[O-])s1)c1ccccc1`, the inhibition was -0.18% (inactive).
